# ERa SRC1 inh: ER-alpha (human) coactivator binding inhibition | TR-FRET ER-alpha LBD / SRC-1 peptide, estradiol-bound | inhibition, % at 25.6 µM | hit rate 1.7% among 86,000; in the data active = inhibition above about 50%;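 note: 0% = receptor plus peptide control and 100% = peptide only without receptor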
# MRP1 act: activates MRP-1. H69AR cells + doxorubicin, viability rescue, CellTiter-Glo. viability increase, % at 10 µM. hit rate 0.61% among 140,000;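 active = viability gain under doxorubicin at or above a set limit, the compound median plus 3 SD, cut at about 4.7% in these data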;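 note: MRP-1 overexpressing cells given doxorubicin 25 µM after compound pretreatment; 18-22 h compound pretreatment then 72 h with doxorubicin before readout; 0% = doxorubicin-only wells and 100% = vehicle-treated cells without doxorubicin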
# MRP reversal: compounds reversing MRP-mediated drug resistance; H69AR cells + 2 uM doxorubicin, CellTiter-Glo, 72 h; differential viability (reversal), % at 10 µM; hit rate 0.04% among 85,000; AID 602;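 active = viability drop by adding the cancer drug above about 55%, with treated viability meeting a 40% cutoff, limit read from the data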;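 note: viability without doxorubicin minus viability with 2 µM doxorubicin for each compound; larger differential means the compound sensitizes cells more to doxorubicin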
# ERb SRC1 inh: blocks coactivator binding to human estrogen receptor beta; Q92731; TR-FRET ER-beta LBD / SRC1-Cy5 peptide binding; receptor agonist-loaded with 1 µM estradiol; inhibition, % at 25.6 µM; hit rate 1.3% among 86,000; AID 633;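 active = compounds whose percent inhibition of the receptor-coactivator binding signal exceeds about 50% in the single-dose screen, limit read from the data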;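 note: 0% = receptor plus peptide wells without compound and 100% = peptide-only wells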
# Target sequence (Q92731 whole entry, looked up, the tested form may be a part): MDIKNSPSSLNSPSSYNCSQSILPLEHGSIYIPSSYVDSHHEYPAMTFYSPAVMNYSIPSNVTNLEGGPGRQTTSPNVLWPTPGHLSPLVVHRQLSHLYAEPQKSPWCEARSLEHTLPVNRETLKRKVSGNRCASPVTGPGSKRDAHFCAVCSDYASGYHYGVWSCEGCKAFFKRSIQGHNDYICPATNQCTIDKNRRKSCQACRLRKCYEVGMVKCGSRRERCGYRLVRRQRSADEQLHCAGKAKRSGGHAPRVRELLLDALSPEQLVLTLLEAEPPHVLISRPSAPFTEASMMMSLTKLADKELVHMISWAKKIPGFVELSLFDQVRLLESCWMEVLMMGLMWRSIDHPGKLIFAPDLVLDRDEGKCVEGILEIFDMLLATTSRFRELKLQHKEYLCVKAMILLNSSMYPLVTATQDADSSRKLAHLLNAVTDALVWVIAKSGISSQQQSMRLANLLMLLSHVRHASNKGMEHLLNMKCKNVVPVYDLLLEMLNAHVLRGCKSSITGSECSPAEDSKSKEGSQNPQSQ
# ERa coact pot: ER-alpha (human) coactivator binding potentiation; hit rate 1.3% among 86,000; AID 639; TR-FRET ERalpha-LBD/SRC-Cy5 coactivator binding, 2 h; 100 = basal binding, no effect; P03372; coactivator binding (% of control), % at 25.6 µM; in the data active = activity above about 200%;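 note: binding measured in presence of low estradiol as agonist stimulus; 0% = peptide alone without receptor and 100% = receptor with peptide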
# * marks the source's active call; other numbers are inactive results; . = no result given; [ ] = dose if it differs, or a comment. This is a sample that favours compounds with a hit; in the whole collection about 2.7% have one here.
SMILES,ERa SRC1 inh,MRP1 act,MRP reversal,ERb SRC1 inh,ERa coact pot
COc1cc(OC)nc(NC(=O)C(C)C)n1,62.1*,-0.8,-3.5,-6.1,110.7
CCOC(=O)c1[nH]c(C)c(CCC(=O)OC)c1C,-13.9,-4.2,7.9,-13.2,105.9
Cc1ccc(C2CC(C(F)(F)F)n3nc(C(=O)NCc4c(C)nn(C)c4C)c(Cl)c3N2)cc1 (centres undefined),.,6.4*,.,.,.
CCOC(=O)C1=C(CSc2nc3ccccc3s2)NC(=O)NC1c1cccc([N+](=O)[O-])c1 (centres undefined),.,-2.3,.,.,.
N=c1c(C(=O)NCc2ccco2)cc2c(=O)n3ccccc3nc2n1Cc1ccccc1,47.4,-5.3,-9.7,34.6,72.3
CCOC(=O)C(Cc1ccccc1)NC(=O)CCc1c(C)nc2ncnn2c1C (centres undefined),14.8,-1.9,10.6,4.5,95.2
COc1cccc2sc(N3CCN(c4nc5ccccc5s4)CC3)nc12,49.3,-5.7,0.8,29.9,236.3*
Cc1nn(-c2ccccc2)c(C)c1NC(=O)c1cccs1,-2.6,-1.0,4.7,-10.1,93.4
CN1CCN(c2ccc(NC(=O)c3cccc(OCc4ccccc4)c3)cc2)CC1,37.4,-2.5,-12.7,61.8*[fluorescence artefact?],42.4
CCOC(=O)c1c(C)[nH]c(C)c1C(=O)COC(=O)CCOc1ccccc1OC,21.4,-3.0,-6.3,58.4*,80.0
COc1cccc(-c2cc(C(=O)N3C(C)CCCC3C)no2)c1 (centres undefined),-7.2,0.6,12.7,0.7,112.3
CCOC(=O)C(C(=O)Nc1ccccn1)C1CCCCC1 (centres undefined),-2.3,-3.5,-15.2,-5.0,105.5
CN1C(=O)CC(C(=O)O)SC1=Nc1cc(Cl)c(O)c(Cl)c1 (centres undefined),43.3,-1.6,-6.0,53.8*,43.4
Cc1cc(-c2ccccc2)nc(N(C)NC(=O)c2ccc(Cl)cc2)c1S(C)(=O)=O,-3.1,-0.7,8.0,-6.5,109.8
CCOC(=O)c1c(NC(C)=O)sc2c1CCC(C=NCCCN(CC)CC)=C2Sc1ccccc1,-1.6,.,-0.8,1.6,94.5
O=C(O)C(O)c1ccco1 (centres undefined),53.6*,-2.2,8.8,58.2*[fluorescence artefact?],132.2
CCOC(=O)c1[nH]c2ccc(C)cc2c1N,-0.8,4.5,-3.7,-0.8,99.9
COC(=O)c1ccc(OC)c(CSc2nnc(COc3ccc(Cl)cc3)o2)c1,-5.9,6.9*,10.4,8.1,73.3
CC1=CC2=NC(=O)/C(=C\c3cccn3CCOc3cc(C)ccc3C)C(=N)N2O1,.,-3.5,.,.,.
Brc1ccc(OCc2nnc3n2CCC3)cc1,.,7.0*,.,.,.
O=Cc1ccc2oc3nc4n(c(=O)c3c(=O)c2c1)CCCS4,65.9*,-0.5,0.6,57.5*,152.8
COC(=O)c1sc(S(=O)(=O)Nc2ccc(C)c(C)c2)c(C(=O)OC)c1C,.,0.0,.,.,.
Cc1ccc2nc(-c3ccccc3Cl)cc(C(=O)Nc3cc(C)on3)c2c1,-2.0,1.5,8.0,1.0,217.0*[fluorescence artefact?]
Cc1cccn2c(=O)c3cc(C(=O)NCc4ccco4)c(=N)n(C(C)C)c3nc12,2.8,-1.8,-7.5,12.8,89.4
S=C(NCc1ccccn1)Nc1cccc(Cl)c1,.,-1.2,.,.,.
SMILES,ERa SRC1 inh,MRP1 act,MRP reversal,ERb SRC1 inh,ERa coact pot
COc1ccc2[nH]c(=O)c(CN(C3CCCCC3)C(c3nnnn3Cc3ccco3)C(C)C)cc2c1 (centres undefined),46.2,-5.0,5.4,27.9,201.3*
Cc1cc(C(=O)CN2C(=O)NC3(CCCc4sccc43)C2=O)c(C)n1-c1ccccc1 (centres undefined),.,4.8*,.,.,.
Cc1csc(N/N=C/c2ccc(O)c([N+](=O)[O-])c2)n1,98.6*[fluorescence artefact?],-1.6,24.7,99.3*[fluorescence artefact?],3.6
O=c1c2c3nc4ccccc4nc3n(-c3cccc(F)c3)c2ncn1Cc1ccc2c(c1)OCO2,81.6*[fluorescence artefact?],.,1.3,61.4*[fluorescence artefact?],76.3
CC(C)CC(=O)O/N=C1\C(=O)N(Cc2ccc(Cl)cc2)c2ccc([N+](=O)[O-])cc21,.,-1.6,.,.,.
O=c1cc(CNc2ccc(Br)cc2)nc2sccn12,.,8.7*,.,.,.
O=C1/C(=C\c2ccco2)SC(=S)N1c1ccc(O)cc1,.,5.2*,.,.,.
COC(=O)c1cc(NC(=O)Cn2c(=O)cnc3ccccc32)cc(C(=O)OC)c1,55.1*,-1.7,5.7,24.5,79.8
Cc1ccc(S(=O)(=O)c2cc3c(=O)n4cccc(C)c4nc3n(Cc3ccco3)c2=N)cc1C,48.5,.,.,36.9,75.8
COc1ccc(-c2nc(Cn3c(SCc4ccc(C)cc4)nc4ccncc43)c(C)o2)cc1OC,41.5,-1.7,-18.5,35.6,217.1*
COc1ncnc2c1oc1nc(CC(C)C)c3c(c12)CCCC3,-10.7,7.2*,-2.5,-4.8,86.2
CC(C)CC(=O)Nc1ccc(OCC(=O)O)cc1,1.1,-0.3,2.9,6.2,123.2
CCOC(=O)c1c(C)oc2c1c(C(c1ccncc1)N1CCOCC1)c(O)c1ccccc12 (centres undefined),67.9*[fluorescence artefact?],-2.0,-1.8,70.5*[fluorescence artefact?],92.9
O=C(COC(=O)CC1CCCC1)Nc1cc2c(cc1Cl)C(=O)c1ccccc1C2=O,51.9*,-1.4,-22.6,46.4,62.5
Cc1onc(-c2ccccc2Cl)c1C(=O)Nc1cccc2nsnc12,-1.8,-3.8,4.5,-10.0,262.6*[fluorescence artefact?]
Cc1nn(C)cc1/C=C1\SC(=S)NC1=O,.,-3.0,.,.,.
Cc1cc(N2C(=O)C3C4CC(C(Br)C4Br)C3C2=O)no1 (centres undefined),.,-0.2,.,.,.
CCC1SC2=NC(C)=C(C(=O)OC)C(c3ccc(C(=O)OC)cc3)N2C1=O (centres undefined),-2.3,4.9*,8.8,-7.9,95.2
CCSc1nnc(NC(=O)COc2ccccc2)s1,-1.2,0.1,-6.1,-4.2,107.1
O=C(NCCCn1ccnc1)c1cc2cc([N+](=O)[O-])ccc2oc1=O,.,-1.3,.,.,.
Cc1c(C(=O)OCc2ccccc2)[nH]c2c1C(=O)CC(c1ccco1)C2 (centres undefined),55.1*,-3.7,-24.5,56.4*,89.5
O=C(NCc1ccco1)c1ccc(S(=O)(=O)N2CCOCC2)cc1,70.0*[fluorescence artefact?],-3.3,8.9,56.2*[fluorescence artefact?],37.4
O=C(NCCCO)Nc1ccc2nc(-c3ccco3)c(-c3ccco3)nc2c1,97.4*[fluorescence artefact?],2.0,0.5,99.3*[fluorescence artefact?],1.1
CCc1c(C)sc(NC(=O)c2cnn3cccnc23)c1C#N,36.1,-1.6,6.2,32.3,261.7*[fluorescence artefact?]
CC1(C)Cc2c(sc3nnn(Cc4ccc(Cl)cc4)c(=O)c23)CO1,.,7.4*,.,.,.
SMILES,ERa SRC1 inh,MRP1 act,MRP reversal,ERb SRC1 inh,ERa coact pot
O=C(N/N=C/c1ccccn1)c1cc(-c2cccc3ccccc23)n[nH]1,.,0.4,.,.,.
CCOC(=O)C(C(=O)Nc1nccs1)C1CCCCC1 (centres undefined),3.5,4.7*,13.8,-6.6,129.7
Cc1cc2cc(CNC(=O)c3ccc(S(=O)(=O)N4CCCC4)cc3)ccc2n1C,21.0,3.1,-3.5,31.7,293.0*[fluorescence artefact?]
O=C(O)C(c1ccccc1)N1CCCC1 (centres undefined),-0.3,-2.1,6.5,-5.0,120.6
O=C(Cc1ccccc1)Nc1ccccc1Oc1ccccc1,.,8.1*,.,.,.
Cn1nc(CC(=O)Nc2ccc3c(c2)CCC3)c2ccccc2c1=O,7.0,-1.4,4.9,0.9,118.2
CCN1C(=O)c2cccc3c(NC(=O)c4ccccc4)ccc1c23,-14.4,-0.6,37.3,-6.5,107.7
O=c1c2ccccc2nc(SCc2cc(F)cc3c2OCOC3)n1Cc1ccco1,23.1,-0.7,.,17.1,227.4*[fluorescence artefact?]
CCOC(=O)c1c(C)oc2c1c(C=NC1CCS(=O)(=O)C1)c(O)c1ccccc12 (centres undefined),69.6*,-5.2,-6.6,43.8,79.1
